According to PubChem BioAssay:
Some of the results follow. Unmarked numbers belong to inactive results. The source made the active and inactive calls. Cut-off read from the data, not from the text of the source, unless noted: active = activation above about 24%; inactive = the rest.

target: Peroxisome proliferator-activated receptor gamma (Homo sapiens) (UniProt P37231); experiment: retested PPARg-SRC-2 recruitment enhancers – biochemical, HTS, confirmation (AID 1297; in the data active = activation above about 22%;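 note: 0% = vehicle alone and 100% = reference agonist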); details: biochemical SRC-2 recruitment by PPARgamma; at 8 µM; stronger effect = higher value
Sequence (P37231 whole entry, looked up): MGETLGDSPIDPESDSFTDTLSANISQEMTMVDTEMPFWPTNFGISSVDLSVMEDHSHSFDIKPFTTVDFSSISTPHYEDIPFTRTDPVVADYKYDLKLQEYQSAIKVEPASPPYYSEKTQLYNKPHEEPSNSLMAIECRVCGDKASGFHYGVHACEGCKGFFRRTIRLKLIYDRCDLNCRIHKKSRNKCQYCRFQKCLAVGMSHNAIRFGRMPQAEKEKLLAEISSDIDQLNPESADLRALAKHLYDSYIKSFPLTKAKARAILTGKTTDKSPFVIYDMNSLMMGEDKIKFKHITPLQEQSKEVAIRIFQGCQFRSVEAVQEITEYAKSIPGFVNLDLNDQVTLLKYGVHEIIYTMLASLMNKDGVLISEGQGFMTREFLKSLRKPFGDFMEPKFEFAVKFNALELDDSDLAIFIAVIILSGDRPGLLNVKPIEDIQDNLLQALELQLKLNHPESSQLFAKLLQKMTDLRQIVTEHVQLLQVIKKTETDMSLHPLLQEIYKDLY

| SMILES | activation |
| --- | --- |
| CCc1c(-c2ccccc2)nc(N)c(C#N)c1-c1cccs1 | 11.1% |
| Cn1c(-c2sc3cc(C(F)(F)F)cnc3c2-c2ccccc2)n[nH]c1=S | 89.8% (active) |
| O=C(O)Cc1sc(-c2ccccc2)nc1-c1cccs1 | 42.6% (active) |
| CC(=O)c1sc2nc(SCC(=O)N3CCCCC3)[nH]c(=O)c2c1C | 27.4% (active) |
| Nc1ccc(Nc2ccccc2)cc1 | 10.1% |
| OCC1(CCc2ccccc2)CCN(Cc2ccc3nsnc3c2)CC1 | 32.8% (active) |
| Cn1c(=O)cc(SCC(=O)N2CCN(C(=O)c3ccco3)CC2)c2ccccc21 | 22.2% (active) |
| CCN(/N=C/c1ccc(N(C)C)cc1)c1nc2ccccc2[nH]1 | 9.9% |
| CCOc1ccc(NC(=O)CSc2ncnc3c2sc2ccccc23)cc1 | 46% (active) |
| Cn1c(=O)cc(SCC(=O)N2CCCC2)c2cc(Cl)ccc21 | 60.1% (active) |
| Cc1cc(N2C(=O)C(=O)/C(=C(/O)c3ccc(Cl)cc3)C2c2cccc(Br)c2)no1 (stereo unspecified) | 28.1% (active) |
| COC(=O)c1[nH]c2ccc(Br)cc2c1NC(=O)Oc1ccccc1 | 7.14% |
| Cc1nc(-c2ccccc2)sc1-c1nc(-c2ccccc2)ncc1S(=O)(=O)c1ccccc1 | 48.5% (active) |

target: Peroxisome proliferator-activated receptor gamma (Homo sapiens) (UniProt P37231); experiment: retest of SRC-1 recruitment enhancers for PPARgamma – biochemical, confirmation (AID 1300; in the data active = activation above about 20%;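 note: 0% = vehicle wells and 100% = reference agonist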); details: PPARgamma–SRC-1 coactivator recruitment biochemical assay; at 8 µM; stronger effect = higher value

| SMILES | activation |
| --- | --- |
| O=C(Oc1ccccc1)Oc1ccc2c(c1)oc(=O)c1ccccc12 | 16.1% |
| Fc1ccc(COc2cccc(-c3n[nH]c(=S)o3)c2)cc1 | 39.9% (active) |
| CCOC(=O)C1CCN(C(=O)CSc2cc(=O)n(C)c3ccccc23)CC1 | 22.9% (active) |
| CCn1c(=O)cc(SCC(=O)NCc2ccc3c(c2)OCO3)c2ccccc21 | 15.8% |
| CSc1c(SCc2ccccc2)cnn(Cc2ccccc2)c1=O | 28.5% (active) |
| CNC(=S)N1N=C(c2ccccc2)CC1c1ccc(Br)cc1 (stereo unspecified) | 23.1% (active) |
| O=C(CSc1c2c(nc3ccc(Cl)cc13)CCCC2)NCc1ccco1 | 15.5% |
| COc1ccc2c(Cl)c(-c3nnco3)sc2c1 | 13.6% |
| COc1ccc(/C(O)=C2/C(=O)C(=O)N(c3nc(C)c(C)s3)C2c2ccco2)cc1 (stereo unspecified) | 17.5% |
| COC(=O)Cn1cc(C(=O)c2cccs2)c2ccccc21 | 0.95% |
| Cc1cc(C)c2c(c1)cc(C)c1nnc(SCC(=O)Nc3cc(C)on3)n12 | 17.6% |
| CC(=O)n1c(C=Nc2ccccc2)c(O)c2ccccc21 | 0.42% |
| Cc1cc(C)c2cc(CN(Cc3cccs3)Cc3nnnn3CC3CCCO3)c(=O)[nH]c2c1 (stereo unspecified) | 11.9% |
| CCn1c(SCC(=O)Nc2cccc(F)c2)nnc1-c1cc2cc(Br)ccc2o1 | 15% |
| Cc1ccccc1-c1n[nH]c(=S)n1/N=C/c1ccc(-c2ccccc2Br)o1 | 28.2% (active) |
| Cc1ccc(-c2cc(C(=O)NCc3cn(C)nc3C)c3cc(Br)ccc3n2)cc1 | 15.9% |
| CCc1c(-c2ccccc2)nc(N)c(C#N)c1-c1cccs1 | 13.3% |
| Cn1c(-c2sc3cc(C(F)(F)F)cnc3c2-c2ccccc2)n[nH]c1=S | 67% (active) |
| O=C(O)Cc1sc(-c2ccccc2)nc1-c1cccs1 | 34.7% (active) |
| CC(=O)c1sc2nc(SCC(=O)N3CCCCC3)[nH]c(=O)c2c1C | 20.8% (active) |
| Nc1ccc(Nc2ccccc2)cc1 | 5.63% |
| OCC1(CCc2ccccc2)CCN(Cc2ccc3nsnc3c2)CC1 | 26.3% (active) |
| Cn1c(=O)cc(SCC(=O)N2CCN(C(=O)c3ccco3)CC2)c2ccccc21 | 12.7% |
| CCN(/N=C/c1ccc(N(C)C)cc1)c1nc2ccccc2[nH]1 | 6.2% |
| CCOc1ccc(NC(=O)CSc2ncnc3c2sc2ccccc23)cc1 | 29.5% (active) |
| Cn1c(=O)cc(SCC(=O)N2CCCC2)c2cc(Cl)ccc21 | 41.1% (active) |
| Cc1cc(N2C(=O)C(=O)/C(=C(/O)c3ccc(Cl)cc3)C2c2cccc(Br)c2)no1 (stereo unspecified) | 18.8% |
| COC(=O)c1[nH]c2ccc(Br)cc2c1NC(=O)Oc1ccccc1 | 3.71% |
| Cc1nc(-c2ccccc2)sc1-c1nc(-c2ccccc2)ncc1S(=O)(=O)c1ccccc1 | 29.3% (active) |

target: Peroxisome proliferator-activated receptor gamma (Homo sapiens) + Nuclear receptor coactivator 3 (Homo sapiens) (UniProt P37231+Q9Y6Q9); experiment: agonists promoting SRC-3 binding to PPARgamma – biochemical, confirmation (AID 1301); details: biochemical PPARgamma-SRC-3 coactivator recruitment, agonist mode; at 8 µM; stronger effect = higher value;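 note: 0% = vehicle wells and 100% = reference agonist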
Sequence (P37231 whole entry, looked up): as above
Sequence (Q9Y6Q9 whole entry, looked up): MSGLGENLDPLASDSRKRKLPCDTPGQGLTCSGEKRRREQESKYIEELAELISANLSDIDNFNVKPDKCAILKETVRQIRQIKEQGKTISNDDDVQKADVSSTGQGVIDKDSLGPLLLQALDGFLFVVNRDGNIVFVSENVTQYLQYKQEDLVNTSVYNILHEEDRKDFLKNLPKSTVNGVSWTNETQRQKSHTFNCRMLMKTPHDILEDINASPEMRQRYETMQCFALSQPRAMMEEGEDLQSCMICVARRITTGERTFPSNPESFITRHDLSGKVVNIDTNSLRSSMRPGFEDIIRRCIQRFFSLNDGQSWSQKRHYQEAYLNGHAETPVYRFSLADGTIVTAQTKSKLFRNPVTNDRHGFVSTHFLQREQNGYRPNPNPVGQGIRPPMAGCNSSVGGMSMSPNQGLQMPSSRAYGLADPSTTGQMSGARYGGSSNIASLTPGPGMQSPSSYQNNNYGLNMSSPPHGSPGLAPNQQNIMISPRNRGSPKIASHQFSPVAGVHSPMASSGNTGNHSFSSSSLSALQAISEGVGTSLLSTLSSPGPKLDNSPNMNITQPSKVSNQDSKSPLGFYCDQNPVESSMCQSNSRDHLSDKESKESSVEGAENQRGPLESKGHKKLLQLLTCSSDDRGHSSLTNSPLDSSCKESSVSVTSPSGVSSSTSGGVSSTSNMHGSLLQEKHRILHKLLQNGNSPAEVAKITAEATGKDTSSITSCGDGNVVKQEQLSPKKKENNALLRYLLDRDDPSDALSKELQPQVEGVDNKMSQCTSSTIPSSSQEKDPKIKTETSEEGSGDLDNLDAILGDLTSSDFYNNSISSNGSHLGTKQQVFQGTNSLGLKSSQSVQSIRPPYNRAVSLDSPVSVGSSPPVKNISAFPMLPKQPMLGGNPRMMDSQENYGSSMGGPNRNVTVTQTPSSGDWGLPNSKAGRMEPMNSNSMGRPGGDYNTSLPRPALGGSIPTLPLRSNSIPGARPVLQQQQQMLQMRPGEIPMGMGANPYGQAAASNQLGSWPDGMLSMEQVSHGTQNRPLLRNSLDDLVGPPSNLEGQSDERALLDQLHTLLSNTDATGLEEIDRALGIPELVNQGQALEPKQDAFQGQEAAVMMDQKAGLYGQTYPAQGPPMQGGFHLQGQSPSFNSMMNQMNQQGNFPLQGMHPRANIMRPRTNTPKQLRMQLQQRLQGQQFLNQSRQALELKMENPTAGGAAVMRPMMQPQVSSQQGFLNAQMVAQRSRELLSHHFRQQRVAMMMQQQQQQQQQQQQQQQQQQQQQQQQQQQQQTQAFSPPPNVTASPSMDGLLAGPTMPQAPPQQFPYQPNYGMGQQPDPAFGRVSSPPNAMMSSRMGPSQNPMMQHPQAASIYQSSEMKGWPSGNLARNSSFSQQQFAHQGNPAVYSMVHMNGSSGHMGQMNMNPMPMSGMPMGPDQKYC

| SMILES | activation |
| --- | --- |
| O=C(Oc1ccccc1)Oc1ccc2c(c1)oc(=O)c1ccccc12 | 19.9% |
| Fc1ccc(COc2cccc(-c3n[nH]c(=S)o3)c2)cc1 | 34% (active) |
| CCOC(=O)C1CCN(C(=O)CSc2cc(=O)n(C)c3ccccc23)CC1 | 24.4% (active) |
| CCn1c(=O)cc(SCC(=O)NCc2ccc3c(c2)OCO3)c2ccccc21 | 18.1% |
| CSc1c(SCc2ccccc2)cnn(Cc2ccccc2)c1=O | 25.9% (active) |
| CNC(=S)N1N=C(c2ccccc2)CC1c1ccc(Br)cc1 (stereo unspecified) | 17.2% |
| O=C(CSc1c2c(nc3ccc(Cl)cc13)CCCC2)NCc1ccco1 | 14.4% |
| COc1ccc2c(Cl)c(-c3nnco3)sc2c1 | 13.6% |
| COc1ccc(/C(O)=C2/C(=O)C(=O)N(c3nc(C)c(C)s3)C2c2ccco2)cc1 (stereo unspecified) | 16.1% |
| COC(=O)Cn1cc(C(=O)c2cccs2)c2ccccc21 | 0.74% |
| Cc1cc(C)c2c(c1)cc(C)c1nnc(SCC(=O)Nc3cc(C)on3)n12 | 12.5% |
| CC(=O)n1c(C=Nc2ccccc2)c(O)c2ccccc21 | 5.23% |
| Cc1cc(C)c2cc(CN(Cc3cccs3)Cc3nnnn3CC3CCCO3)c(=O)[nH]c2c1 (stereo unspecified) | 15% |
| CCn1c(SCC(=O)Nc2cccc(F)c2)nnc1-c1cc2cc(Br)ccc2o1 | 14.3% |
| Cc1ccccc1-c1n[nH]c(=S)n1/N=C/c1ccc(-c2ccccc2Br)o1 | 22.5% |
| Cc1ccc(-c2cc(C(=O)NCc3cn(C)nc3C)c3cc(Br)ccc3n2)cc1 | 16.9% |
| CCc1c(-c2ccccc2)nc(N)c(C#N)c1-c1cccs1 | 8.84% |
| Cn1c(-c2sc3cc(C(F)(F)F)cnc3c2-c2ccccc2)n[nH]c1=S | 53.5% (active) |
| O=C(O)Cc1sc(-c2ccccc2)nc1-c1cccs1 | 32.9% (active) |
| CC(=O)c1sc2nc(SCC(=O)N3CCCCC3)[nH]c(=O)c2c1C | 18.3% |
| Nc1ccc(Nc2ccccc2)cc1 | 6.91% |
| OCC1(CCc2ccccc2)CCN(Cc2ccc3nsnc3c2)CC1 | 22.9% |
| Cn1c(=O)cc(SCC(=O)N2CCN(C(=O)c3ccco3)CC2)c2ccccc21 | 17.9% |
| CCN(/N=C/c1ccc(N(C)C)cc1)c1nc2ccccc2[nH]1 | 6.08% |
| CCOc1ccc(NC(=O)CSc2ncnc3c2sc2ccccc23)cc1 | 32.6% (active) |
| Cn1c(=O)cc(SCC(=O)N2CCCC2)c2cc(Cl)ccc21 | 42% (active) |
| Cc1cc(N2C(=O)C(=O)/C(=C(/O)c3ccc(Cl)cc3)C2c2cccc(Br)c2)no1 (stereo unspecified) | 14% |
| COC(=O)c1[nH]c2ccc(Br)cc2c1NC(=O)Oc1ccccc1 | 4.54% |
| Cc1nc(-c2ccccc2)sc1-c1nc(-c2ccccc2)ncc1S(=O)(=O)c1ccccc1 | 22.7% |
